From PubChem BioAssay
FBW7 activator – activators of human E3 ligase FBW7 | hit rate 0.13% among 650,000 | Q969H0 | normalized activity (activation), % at 26.1 µM | AlphaScreen FBW7–phospho-cyclin E peptide binding, activator screen; in the data active = normalized activity above about 1.9%;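 note: purified mutant Fbw7 with reduced substrate affinity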
TEAD-YAP block – TEAD-YAP interaction inhibition; hit rate 1.4% among 640,000; inhibition, % at 9.12 µM; AID 1259422; HEK-TIYL cells, TEAD-Gal4/YAP UAS-luciferase luminescence; in the data active = inhibition above about 32%;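 note: 0% = median of test compound wells and 100% = reference inhibitor wells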
MITF inh – inhibitors of human MITF | AID 1259374 | inhibition, % at 2.6 µM | hit rate 0.91% among 650,000 | AlphaScreen MITF homodimerization, bead proximity signal | O75030; in the data active = inhibition above about 50%;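 note: 0% = vehicle wells with protein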
Target sequence (O75030 whole entry, looked up): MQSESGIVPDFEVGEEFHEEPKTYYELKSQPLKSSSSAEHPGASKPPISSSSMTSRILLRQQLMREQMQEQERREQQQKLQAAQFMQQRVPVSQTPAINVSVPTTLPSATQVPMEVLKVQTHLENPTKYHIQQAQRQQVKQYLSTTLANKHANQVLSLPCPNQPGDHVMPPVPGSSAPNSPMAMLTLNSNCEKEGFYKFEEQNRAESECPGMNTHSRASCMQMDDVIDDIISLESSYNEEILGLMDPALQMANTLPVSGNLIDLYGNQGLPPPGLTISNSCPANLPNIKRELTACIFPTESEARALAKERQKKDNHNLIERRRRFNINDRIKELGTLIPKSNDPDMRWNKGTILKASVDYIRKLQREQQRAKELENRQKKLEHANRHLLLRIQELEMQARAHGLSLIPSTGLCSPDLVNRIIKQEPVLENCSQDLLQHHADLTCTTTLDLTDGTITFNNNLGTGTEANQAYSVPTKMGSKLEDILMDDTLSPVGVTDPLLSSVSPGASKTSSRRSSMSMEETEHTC
GPR151 activ – activates the human receptor GPR151; PathHunter beta-arrestin GPR151 cells, luminescence; Q8TDV0; hit rate 1% among 650,000; AID 1508602; activation, % at 11.2 µM; in the data active = activation above about 4.9%;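 note: 0% = median of compound wells and 100% = cells with positive control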
MITF confirm – human MITF inhibition, confirmation. shares compounds with MITF inh. AlphaScreen MITF homodimerization, biotin/His-MITF beads. inhibition, % at 2.6 µM. hit rate 16% among 4,700. AID 1259372;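 active = inhibition above a cutoff derived from the DMSO control wells, cut at about 28% in these data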;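 note: 0% = MITF dimer wells with DMSO only; inhibitors lower the bead chemiluminescence by keeping MITF from dimerizing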
AlphaScreen DR – AlphaScreen optical interference, dose response counter-screen | AlphaScreen optical interference counterscreen, cell-free | IC50, µM | hit rate 6% among 480 | AID 1259373 | shares compounds with MITF inh; call rule not given here
AlphaScreen intf2 – AlphaScreen optical interference, counter-screen; AID 1259376; hit rate 7.6% among 4,700; inhibition, % at 2.6 µM; LysRS AlphaScreen counterscreen, signal interference, triplicate; shares compounds with MITF inh;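 active = inhibition above a cutoff derived from the DMSO control wells, cut at about 30% in these data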
* hit, by the source's call; x = not tested or not shown; ! = not active in a repeat. Sampled rows, rich in hits. Any-hit rate of the full collection: about 3.5%.

SMILES | FBW7 activator | TEAD-YAP block | MITF inh | GPR151 activ | MITF confirm | AlphaScreen intf2 | others
COc1cc(C(=O)/C=C/Nc2ccc(O)cc2C)cc(OC)c1OC | 0 | 24 | 3 | 0 | x | x
O=C(N[C@H]1C[C@H]2C(=O)N3CCC[C@@H]3C(=O)N2C1)c1ccc2ccccc2c1 | 0 | -6 | -4 | -1 | x | x
O=C(c1ccncc1)N1CCN(Cc2cccc3ccccc23)CC1 | 0 | -5 | 67* | 0 | -3 | 4
CCOc1ccc(CN2CCN(S(=O)(=O)CC)CC2)cc1 | 0 | 0 | 42 | 0 | x | x
CC(C)[C@@H](CO)Nc1ccc2ncc(-c3cccc(F)c3)n2n1 | 0 | 14 | -9 | 0 | x | x
O=C(c1ccco1)N1CCN(Cc2ccccc2F)CC1 | 0 | -2 | 61* | 2 | 10 | 12
Clc1cccc(CN2CCN(Cc3ccccn3)CC2)c1 | 0 | 2 | 70* | 2 | 22 | 17
CCN(c1ccc(F)cc1)S(=O)(=O)c1ccc2[nH]cc(C(=O)NC(C)C)c(=O)c2c1 | 0 | -2 | 0 | -1 | x | x
Cc1nccn1CCNC(=O)c1cccn(C)c1=O | 0 | 0 | 7 | 1 | x | x
CN1C(=O)CCc2cc(NC(=O)NCc3ccc(F)cc3)ccc21 | 0 | 9 | -3 | 1 | x | x
Cc1ccc(C(=O)COC(=O)C(C)N2C(=O)c3ccccc3C2=O)cc1 (stereo unspecified) | 0 | 4 | 0 | 1 | x | x
CCCNc1nc(-c2cccs2)nc2c1ncn2-c1ccsc1 | 0 | 14 | 4 | -1 | x | x
CCN1CCN(CCOc2cccc(Br)c2)CC1 | 0 | 8 | 68* | 0 | 15 | 20
CN(C)CC(C)(C)CNC(=O)C1CCN(Cc2cccc(Br)c2)CC1 | 1 | 12 | 58* | 0 | -3 | -2
OC(CN1CCN(Cc2ccccc2)CC1)CN1c2ccccc2Sc2ccccc21 (stereo unspecified) | -1 | 5 | 56* | 3 | 6 | 0
O=S(=O)(Nc1cccc2cccnc12)c1ccccc1O | 0 | 72* | 60* | 1 | 87* | 101*
CCCn1c(SC(C(=O)NC(N)=O)C(C)C)nc2ccccc2c1=O (stereo unspecified) | 0 | 3 | 55* | -1 | 19 | 10
O=C(NC1CCCCC1)N1CCN2C(=O)[C@@H]3C[C@@H](O)CN3C(=O)[C@H]2C1 | 0 | 5 | 80* | 0 | 73* | -9 | AlphaScreen DR=>6.5
COc1cc(/C=C/C(=O)Nc2nnc(C(F)(F)F)s2)cc(OC)c1OC | 0 | 10 | 52* | -1 | 5 | 13
COC(=O)C(=O)CC(=O)c1ccccc1 | 0 | -20 | 10 | 2 | x | x
Cc1[nH]c2c(-n3c(C)cc(C(F)(F)F)cc3=O)cccc2c1C | 0 | 3 | 53* | 1 | 9 | 12
Cc1ccc(NS(=O)(=O)c2ccc(-n3cccn3)cc2)cc1C | 0 | 2 | 2 | 3 | x | x
COc1ccc(C(CNCC(=O)Nc2ccccc2-c2ccccc2)N2CCOCC2)cc1 (stereo unspecified) | 0 | 5 | 83* | -1 | -15 | -1
Clc1ccccc1CN1CCN(C2CCCC2)CC1 | 0 | 5 | 74* | -1 | 19 | 16
CC(=O)N1CCN(Cc2ccc(Br)s2)CC1 | 0 | 4 | -11 | -2 | x | x
SMILES | FBW7 activator | TEAD-YAP block | MITF inh | GPR151 activ | MITF confirm | AlphaScreen intf2 | others
CN(C)/N=C/c1ccc(OC(=O)c2ccccn2)cc1 | 0 | -5 | 43 | -2 | x | x
COc1ccc(-c2nsc(SCC(=O)Nc3ccc(C(C)=O)cc3)n2)cc1 | 0 | 3 | 7 | -1 | x | x
CCOC(=O)C(Cl)NNc1ccccc1[N+](=O)[O-] (stereo unspecified) | 0 | -9 | 72* | -1 | 20 | -1
COc1ccc(CCNC(=O)c2ccc3c(=O)n(Cc4ccco4)c(=S)[nH]c3c2)cc1OC | 0 | -8 | -5 | -1 | x | x
CN1CCN(C(=O)CN(c2cccc(Cl)c2)S(=O)(=O)c2ccc(Cl)cc2)CC1 | 0 | -3 | 11 | 1 | x | x
Nc1ccc(-c2nc3ccccc3s2)c(Cl)c1 | 0 | -1 | -2 | 0 | x | x
C=CC[C@@H]1/C=C(\C)C[C@H](C)C[C@H](OC)[C@H]2O[C@@](O)(C(=O)C(=O)N3CCCC[C@H]3C(=O)O[C@H](/C(C)=C/[C@@H]3CC[C@@H](O)[C@H](OC)C3)[C@H](C)[C@@H](O)CC1=O)[C@H](C)C[C@@H]2OC | 0 | 9 | 111*! | 0 | 122* | 100*
Cc1cccc(NC(=O)CCCCCNC(=O)C(F)(F)F)c1 | 0 | -1 | 2 | 1 | x | x
COc1ccc(C(CNc2nnnn2-c2ccccc2)N2CCOCC2)cc1 (stereo unspecified) | 0 | 1 | 51* | 1 | 3 | 0
Cc1nc(N2CCCCC2)c2ccsc2n1 | 0 | -1 | 92* | 2 | 1 | -4
Cc1ccccc1CN1CCN(Cc2ccncc2)CC1 | 0 | -7 | 60* | 1 | -15 | 0
O=C(CCCCC(=O)Nc1ccc(F)cc1)Nc1ccc(F)cc1 | 1 | 11 | 56* | -1 | 2 | 1
O=C1NC(=O)C(Cc2cc(Cl)c3cccnc3c2O)C(=O)N1 | 0 | 3 | 58* | 1 | 82* | 85*
OCCN1CCN(C2CCN(Cc3ccccc3F)CC2)CC1 | 0 | 0 | 82* | 0 | 3 | 6
COc1cc(OC)c2c(=O)c(-c3ccc4c(c3)OCO4)coc2c1 | 0 | -66 | -6 | 0 | x | x
CSc1ccc(C=C2C(=O)c3ccccc3C2=O)cc1 | 0 | 6 | 0 | 0 | x | x
CCOc1ccc(NC(=O)c2cccc(Br)c2)c([N+](=O)[O-])c1 | 0 | -11 | 1 | 0 | x | x
Cc1ccc(S(=O)(=O)Nc2ccccc2C(=O)Nc2ccc(C(=O)O)cc2)cc1 | 0 | -10 | -4 | 1 | x | x
c1ccc(Oc2cccc(OCCN3CCNCC3)c2)cc1 | 0 | -12 | 71* | 0 | 13 | -6
CN(C)CC(=O)Nc1cccc(CN(C(=O)c2nc3ccc(-c4cn[nH]c4)cc3s2)C2CC2)c1 | -1 | 0 | -4 | 0 | x | x
N#CC1=C(N)Oc2n[nH]c(-c3ccc(Br)cc3)c2C1c1ccc(OC(=O)N2CCOCC2)cc1 (stereo unspecified) | 0 | -6 | -7 | -2 | x | x
Nc1cccc(N2C(=O)c3cc(S(=O)O)cc4c(N)c(S(=O)O)cc(c34)C2=O)c1 | 0 | 4 | 58* | 1 | 79* | 8 | AlphaScreen DR=>6.5
Oc1ccc(Cl)cc1/C=N/Nc1nnc2c(n1)[nH]c1ccccc12 | 0 | -9 | 3 | 1 | x | x
COc1ccc(OC)c(CN2CCC(N3CCN(CCO)CC3)CC2)c1 | 0 | 1 | 81* | -1 | -5 | 4
